Test results reported in PubChem BioAssay.
Calls of active or inactive are those of the source.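 How the source made its calls: active means mean duplicate potentiation above the buffer control mean plus 5 SD of buffer wells; inactive means the rest.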

Target: Potassium voltage-gated channel subfamily KQT member 2 (Rattus norvegicus) (UniProt O88943)
Test: KCNQ2 thallium flux enhancement – KCNQ2-CHO-K1 cells, selectivity assay for KCNQ1 potentiator project (AID 493009);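 further: assay conditions were tuned for KCNQ1 rather than KCNQ2 modulators; signal is max minus min fluorescence divided by baseline after thallium stimulus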
Conditions: FluxOR thallium flux fluorescence, at 10 µM; active compounds read high, scaled: buffer 0, activator control 100

Potassium voltage-gated channel subfamily KQT member 2 (Rattus norvegicus), sequence (O88943 whole entry, looked up): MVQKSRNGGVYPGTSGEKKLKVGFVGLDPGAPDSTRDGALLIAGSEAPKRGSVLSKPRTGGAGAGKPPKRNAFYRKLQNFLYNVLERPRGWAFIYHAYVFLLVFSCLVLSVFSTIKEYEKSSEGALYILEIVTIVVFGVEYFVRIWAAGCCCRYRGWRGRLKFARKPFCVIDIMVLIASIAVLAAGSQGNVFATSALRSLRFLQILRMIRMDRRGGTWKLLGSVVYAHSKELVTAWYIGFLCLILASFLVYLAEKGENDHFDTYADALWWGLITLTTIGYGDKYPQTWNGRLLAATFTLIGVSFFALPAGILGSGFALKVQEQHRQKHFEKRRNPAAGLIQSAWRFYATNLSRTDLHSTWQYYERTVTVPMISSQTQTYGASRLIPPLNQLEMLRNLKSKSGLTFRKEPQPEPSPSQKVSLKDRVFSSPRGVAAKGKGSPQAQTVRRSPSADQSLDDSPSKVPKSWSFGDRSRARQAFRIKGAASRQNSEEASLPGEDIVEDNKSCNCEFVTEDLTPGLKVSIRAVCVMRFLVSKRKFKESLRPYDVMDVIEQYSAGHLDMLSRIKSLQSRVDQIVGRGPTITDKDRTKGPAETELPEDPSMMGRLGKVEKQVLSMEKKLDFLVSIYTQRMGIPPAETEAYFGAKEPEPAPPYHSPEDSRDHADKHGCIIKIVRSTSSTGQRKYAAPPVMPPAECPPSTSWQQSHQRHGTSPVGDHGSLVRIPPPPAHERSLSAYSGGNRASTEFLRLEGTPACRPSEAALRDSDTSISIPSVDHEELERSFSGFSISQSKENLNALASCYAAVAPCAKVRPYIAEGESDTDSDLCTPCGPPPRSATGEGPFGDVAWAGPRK

`Cc1ccc(O)c(C(=O)CC(=O)c2ccc(Cl)cc2)c1` was tested. Which outcome did it give?
Its outcome is “inactive”.

Which potentiation does the source give for `Cc1sc2nc(C(C)C)nc(SCC(=O)NCc3ccco3)c2c1C` here?
Its potentiation is 280% (active).

For `O=C(NC(=S)Nc1ccccc1)c1csnn1`, which potentiation is on record?
Its potentiation is 642% (active).

Which outcome does the source give for `CS(=O)(=O)NN1C(=O)c2ccccc2NC1c1ccccc1F` (centres undefined) here?
The outcome was “inactive”.

Which potentiation does the source give for `Cc1ccc(N=Nc2ccc(O)c3ncccc23)cc1C` here?
Its potentiation is 190% (active).

Which outcome does the source give for `CC(=O)CC1(OC(C)=O)C(=O)N(C)c2ccccc21` (centres undefined) here?
The outcome was “inactive”.

With `CCN(CC)C(=S)NC(=O)c1ccc(Cl)cc1Cl` as the molecule, how does the potentiation read?
The potentiation was 196% (active).

How did the outcome turn out when `COc1ccccc1C(=O)Nc1ccnn1C1CCN(CCCC2CCCC2)CC1` was run?
The outcome was “inactive”.

`CCC(CC)C1=NN2C(=N)/C(=C\c3cc(C)n(-c4cccc(C)c4)c3C)C(=O)N=C2S1` was tested. Which outcome did it give?
The outcome was “inactive”.

Which potentiation does the source give for `Cc1ccc(OCC(=O)NNC(=S)NC(=O)c2cccs2)c(C)c1` here?
Its potentiation is 238% (active).

For `Cc1ccc(-c2csc3nc[nH]c(=S)c23)cc1`, which potentiation is on record?
Its potentiation is 300% (active).

How did the outcome turn out when `O=Cc1cc2ccccc2nc1SCCCF` was run?
The outcome was “inactive”.

`Cc1c(Cl)cccc1NC(=O)Cn1c(CCC(=O)O)ccc1-c1ccccc1` was tested. Which outcome did it give?
Its outcome is “inactive”.

For `Cc1cccc(NC(=S)NC(=O)c2ccc(Br)o2)c1C`, which outcome is on record?
The outcome was “inactive”.

`COc1ccc(-c2cc(C(=O)Nc3c(Cl)cc(Cl)cc3Cl)c3ccccc3n2)cc1OC` was tested. Which outcome did it give?
The outcome was “inactive”.

Which potentiation does the source give for `Cc1cccc(-c2nnc(NC(=O)c3ccc(Cl)cc3)o2)c1` here?
Its potentiation is 155% (active).

`COc1ccc2[nH]c3c(c2c1)CCNC3C1CC=C(C)CC1` (centres undefined) was tested. Which outcome did it give?
The outcome was “inactive”.

Which outcome does the source give for `COc1ccc(S(=O)(=O)NCCOc2ccccc2)cc1OC` here?
Its outcome is “inactive”.

With `Cc1onc(-c2ccccc2)c1C(=O)N1CCN(S(=O)(=O)c2ccc(OC(F)(F)F)cc2)CC1` as the molecule, how does the outcome read?
The outcome was “inactive”.
